From PubChem BioAssay (NCATS)
Unmarked numbers belong to inactive results. Inconclusive results are not listed. Active and inactive are the calls of the source. Unless noted, calls follow the shape of the dose curve; as a rule, active = well fitted curve in the direction sought with a large enough effect; inconclusive = small, poorly fitted or top-dose-only effect, or another doubt; inactive = no such curve, though single readings can be large; an effect the other way counts as inactive or inconclusive.

Assays:
[1] = system: SKOV3; experiment: Primary qHTS to identify gynecologic anti-cancer compounds using libraries of approved drugs and bioactive compounds (AID 1345084); conditions: Gynecologic cancer cell panel viability, ATPlite luminescence, 48 h; series mostly up to 57.5 µM; also: nearly all actives have a fitted effect of over 55% in size; also: potency is read from the fitted curve at half-maximal effect
Summary of the method: (§1)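 ATP-based viability (ATPlite), 1,000 cells/well, 16 h pre-incubation, 48 h compound at 37 C, 5% CO2, 15 min RT before read.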

[2] = system: Tov-21-G; experiment: as above; conditions: Gynecologic cancer cell panel viability, ATPlite luminescence, 48 h; series mostly up to 57.5 µM
Summary of the method: as §1

[3] = system: Tov112D; experiment: as above; conditions: Gynecologic cancer cell panel viability, ATPlite luminescence, 48 h; series mostly up to 57.5 µM
Summary of the method: as §1

[4] = Drug repurposing screens with cells derived from glioblastoma tumor samples (AID 1345199); conditions: GBM patient neurospheres viability, ATP luminescence, 48 h; also: nearly all actives have a fitted effect of over 40% in size; also: potency is read from the fitted curve at half-maximal effect; as to activity, negative = cell killing: % is scaled to controls: 0 for no effect and ±100 for the full control effect
Summary of the method: (§2)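 Four patient lines of CD133+ GBM neurospheres were screened at several concentrations; hits were retested in those lines plus three slower-growing GBM lines, using 48-hour treatment and ATP-based viability.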

[5] = system: astro; experiment: as above; conditions: viability, ATP luminescence, 48 h; series mostly up to 45.9 µM
Summary of the method: as §2

[6] = system: PA-1; experiment: Primary qHTS to identify gynecologic anti-cancer compounds using libraries of approved drugs and bioactive compounds (AID 1345084); conditions: Gynecologic cancer cell panel viability, ATPlite luminescence, 48 h; series mostly up to 57.5 µM; also: nearly all actives have a fitted effect of over 55% in size; also: potency is read from the fitted curve at half-maximal effect
Summary of the method: as §1

[7] = target: Nuclear receptor subfamily 1 group I member 2 (Rattus norvegicus) (UniProt Q9R1A7); experiment: qHTS assay for small molecule activators of the rat pregnane X receptor (rPXR) signaling pathway (AID 651751; call rule not given here; also: 0% is about no effect); conditions: rPXR reporter cells, luciferase (One-Glo), 24 h
Sequence of Nuclear receptor subfamily 1 group I member 2 (Rattus norvegicus) (Q9R1A7 whole entry, looked up): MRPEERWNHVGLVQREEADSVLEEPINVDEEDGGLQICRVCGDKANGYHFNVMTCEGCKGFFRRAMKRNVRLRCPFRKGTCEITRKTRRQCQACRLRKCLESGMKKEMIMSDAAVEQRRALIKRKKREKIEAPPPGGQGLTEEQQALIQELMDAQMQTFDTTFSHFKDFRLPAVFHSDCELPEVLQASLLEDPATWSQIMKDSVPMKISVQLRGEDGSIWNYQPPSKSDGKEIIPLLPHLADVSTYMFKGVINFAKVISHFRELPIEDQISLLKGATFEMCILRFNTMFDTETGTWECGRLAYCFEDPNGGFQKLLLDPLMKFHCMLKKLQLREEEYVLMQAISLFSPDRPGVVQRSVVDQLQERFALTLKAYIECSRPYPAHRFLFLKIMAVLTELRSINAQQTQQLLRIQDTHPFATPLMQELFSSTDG

[8] = qHTS assay for small molecule activators of the human pregnane X receptor (PXR) signaling pathway (AID 720659; call rule not given here; also: 0% is about no effect)
[9] = qHTS assay to identify inhibitors of the type 1 interferon - major histocompatibility complex class I in skeletal muscle: Counter screen cell viability and HiBit confirmation (AID 1347412); conditions: iHSKM muscle cells + IFN-b, HiBiT or CellTiter-Glo, 24 h; Potency: HiBiT unless noted; Viability, at 45.9 µM (top of the series); also: nearly all actives have a fitted effect of over 60% in size; also: potency is read from the fitted curve at half-maximal effect
Summary of the method: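 Luminescence read-out: Nano-Glo HiBiT lytic signal from C-terminally HiBiT-tagged HLA-B in CRISPR-edited human myoblasts, plus CellTiter Glo ATP as viability counter screen. IFN-beta 4.0 ng/ml; 24 hrs treatment at 37 C, 5% CO2.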

[10] = at 45.9 µM (top of the series), tumour line B
[11] = at 45.9 µM (top of the series), tumour line D
[12] = at 46.1 µM (top of the series), tumour line C
[13] = at 20 µM (top of the series), tumour line C
[14] = at 21.2 µM (top of the series), tumour line B
[15] = at 46 µM (top of the series), tumour line A

C[C@]12CC[C@@H]3c4ccc(O)cc4CC[C@H]3[C@@H]1C[C@@H](O)[C@@H]2O
Potency [1]: inactive
Potency [2]: inactive
Potency [3]: inactive
activity, negative = cell killing [4, 10]: -9.53%
activity, negative = cell killing [4, 11]: -17.2%
activity, negative = cell killing [4, 12]: 22.1%
Potency [5]: inactive

O=C(CCCN1CCC(O)(c2ccc(Br)cc2)CC1)c1ccc(F)cc1
Potency [1]: inactive
Potency [2]: inactive
Potency [3]: inactive
activity, negative = cell killing [4, 13]: 5.41%
Potency ([4]; tumour line A): 3.55 µM (active)
Potency ([4]; tumour line D): 8.91 µM (active)
Potency [5]: inactive

CC(C)COC(=O)c1ccc(N)cc1
Potency [6]: inactive
Potency [2]: inactive
Potency [3]: inactive
activity, negative = cell killing [4, 10]: -9.56%
activity, negative = cell killing [4, 11]: -18.7%
activity, negative = cell killing [4, 12]: -7.77%
Potency [5]: inactive

CN1CCN(CCCN2c3ccccc3Sc3ccc(S(=O)(=O)N(C)C)cc32)CC1
Potency [1]: inactive
Potency [2]: inactive
Potency [3]: inactive
activity, negative = cell killing [4, 13]: 3.3%
activity, negative = cell killing [4, 14]: -12.4%
Potency ([4]; tumour line A): 7.94 µM (active)
Potency [5]: inactive

CC(C)(C)CC(C)(C)c1ccc(O)c(Cc2ccc(Cl)cc2Cl)c1
Potency [6]: inactive
Potency [2]: inactive
Potency [3]: inactive
Potency [5]: 22.4 µM (active)

Cc1c(N(C)CS(=O)(=O)O)c(=O)n(-c2ccccc2)n1C
Potency [1]: inactive
activity, negative = cell killing [4, 13]: -2.96%
activity, negative = cell killing [4, 14]: -9.28%
activity, negative = cell killing ([4]; at 21.2 µM (top of the series), tumour line D): -9.47%
activity, negative = cell killing ([4]; at 21.3 µM (top of the series), tumour line A): -23.9%

CN(C)C(=S)SC(=S)N(C)C
Potency [1]: 11.2 µM (active)
Potency [2]: 8.91 µM (active)
Potency [3]: 28.2 µM (active)
activity, negative = cell killing [4, 10]: -2.75%
activity, negative = cell killing [4, 11]: -2.32%
activity, negative = cell killing [4, 15]: -14.5%
activity, negative = cell killing [4, 12]: -7.02%
max response [7]: -1.67%

COc1c(C)c2c(c(O)c1C/C=C(\C)CCC(=O)O)C(=O)OC2
Potency [6]: 0.282 µM (active)
Potency [2]: 1 µM (active)
activity, negative = cell killing [4, 13]: -18.6%

O=C1CCC(c2ccc(-n3ccnc3)cc2)=NN1
activity, negative = cell killing [4, 10]: -6.09%
activity, negative = cell killing [4, 11]: -6.36%
activity, negative = cell killing [4, 12]: -27.3%
Potency [5]: inactive

CN(C)/N=N/c1nc[nH]c1C(N)=O
activity, negative = cell killing [4, 10]: -24.8%
activity, negative = cell killing [4, 11]: -1.38%
activity, negative = cell killing [4, 15]: -11.7%
activity, negative = cell killing [4, 12]: -12%
Potency [5]: inactive
max response [7]: -2.27%
outcome [8]: inactive

O=C(O)c1cc2cc(Cc3cccnc3)ccc2o1
activity, negative = cell killing [4, 10]: -16.4%
activity, negative = cell killing [4, 11]: -17.6%
Potency [5]: inactive

CCCC1O[C@@H]2C[C@H]3[C@@H]4CCC5=CC(=O)C=C[C@]5(C)[C@H]4[C@@H](O)C[C@]3(C)[C@]2(C(=O)CO)O1 (stereo not given in full)
activity, negative = cell killing [4, 10]: -17.2%
activity, negative = cell killing [4, 11]: -5.46%
activity, negative = cell killing [4, 12]: -20.2%
Potency [5]: inactive

C[N+]1(CCCCC[N+]2(C)CCCC2)CCCC1
activity, negative = cell killing [4, 10]: 0.364%
activity, negative = cell killing [4, 11]: -0.863%
activity, negative = cell killing [4, 15]: -3.4%
activity, negative = cell killing [4, 12]: -6.31%

Nc1ccn([C@@H]2O[C@H](CO)[C@@H](O)C2(F)F)c(=O)n1
Potency [2]: inactive
Potency [3]: 0.178 µM (active)

Cc1c(C)n(Cc2ccccc2)c2ccc(C(=O)OCCN(C)C)cc12
Potency [2]: inactive
Potency [3]: inactive
activity, negative = cell killing [4, 12]: -16.7%
Potency ([4]; tumour line A): 11.2 µM (active)
Potency ([4]; tumour line D): 10 µM (active)

C[C@@H]1CN(CCCn2c3ccccc3c3ccccc32)C[C@H](C)N1
Potency [5]: 12.6 µM (active)

CCCn1c(=O)[nH]c(=O)c2[nH]cnc21
activity, negative = cell killing [4, 10]: -19.3%
activity, negative = cell killing [4, 11]: 9.35%
activity, negative = cell killing [4, 15]: -17.3%
activity, negative = cell killing [4, 12]: -18.8%
Potency [5]: inactive

CCN(CC)CCOc1ccc(C(O)(Cc2ccc(Cl)cc2)c2ccc(C)cc2)cc1 (stereo not given)
Potency [5]: 22.4 µM (active)

CCOc1ccc2nc3cc(N)ccc3c(N)c2c1
Potency [2]: inactive
activity, negative = cell killing [4, 10]: -17.9%
activity, negative = cell killing [4, 11]: -30.3%
activity, negative = cell killing [4, 15]: -14.8%
activity, negative = cell killing [4, 12]: 1.93%

Cc1ccccc1C(=O)Nc1ccc(C(=O)N2CCCC(N(C)C)c3ccccc32)cc1 (stereo not given)
Potency [3]: 8.91 µM (active)

Nc1cc(Cl)c(NC2=NCCN2)c(Cl)c1
activity, negative = cell killing [4, 10]: -8.4%
activity, negative = cell killing [4, 11]: -1.45%
activity, negative = cell killing [4, 15]: -27.8%
activity, negative = cell killing [4, 12]: -9.7%
Potency [5]: inactive

Cc1cccc(C)c1NC(=O)CN1CCN(CCCC(c2ccc(F)cc2)c2ccc(F)cc2)CC1
Potency [2]: inactive
Potency [3]: inactive
Potency [5]: inactive

C#C[C@]1(O)CC[C@H]2[C@@H]3CCc4cc(OC5CCCC5)ccc4[C@H]3CC[C@@]21C
Potency [2]: inactive
Potency [3]: inactive
activity, negative = cell killing [4, 12]: -25.1%
Potency ([4]; tumour line A): 4.47 µM (active)
Potency ([4]; tumour line B): 10 µM (active)

CCCCOc1cc(C(=O)NCCN(CC)CC)c2ccccc2n1
Potency [3]: inactive
activity, negative = cell killing [4, 13]: 9.91%
activity, negative = cell killing [4, 14]: -15.3%
Potency ([4]; tumour line A): 3.98 µM (active)
Potency [5]: inactive

Oc1c(I)cc(Cl)c2cccnc12
activity, negative = cell killing [4, 12]: -11.9%
Potency ([4]; tumour line A): 17.8 µM (active)
Potency ([4]; tumour line B): 17.8 µM (active)
max response [7]: -1.19%

COc1cccc2c1C(=O)c1c(O)c3c(c(O)c1C2=O)C[C@@](O)(C(C)=O)C[C@@H]3O[C@H]1C[C@H](N)[C@H](O)[C@H](C)O1
Potency [3]: 0.398 µM (active)
Potency [5]: 1.12 µM (active)
Potency [9]: 0.442 µM (active)
max response [7]: -12.1%
outcome [8]: inactive

Oc1ccc(Cl)cc1Sc1cc(Cl)ccc1O
Potency [1]: inactive
Potency [5]: 7.94 µM (active)

COc1cc(C=C2CCC/C(=C\c3ccc(O)c(OC)c3)C2=O)ccc1O
Potency [9]: inactive

O=c1c(-c2ccccc2)c1-c1ccccc1
Potency [2]: inactive
Potency [5]: 12.6 µM (active)

C[C@]12CC[C@@H]3c4ccc(O)cc4CC[C@H]3[C@@H]1CC[C@@H]2O
activity, negative = cell killing [4, 10]: -16.2%
activity, negative = cell killing [4, 12]: -20.5%
Potency ([4]; tumour line A): 31.6 µM (active)

N[C@H](CO)C(=O)O
activity, negative = cell killing [4, 10]: 4.31%
activity, negative = cell killing [4, 11]: -24.3%
activity, negative = cell killing [4, 12]: 2.37%

CC1(C)CCC(NC(=O)[C@@H](N)CCC(=O)O)CC1
activity, negative = cell killing [4, 10]: -9.8%
activity, negative = cell killing [4, 11]: -20.2%
activity, negative = cell killing [4, 15]: -26.1%
activity, negative = cell killing [4, 12]: -24.2%
Potency [5]: inactive

N[C@@H](Cc1cnc[nH]1)C(=O)O
activity, negative = cell killing [4, 10]: -11.3%
activity, negative = cell killing [4, 11]: -9.45%
activity, negative = cell killing [4, 12]: -12.5%
Potency [5]: inactive

CC(C)COC(=O)OCN1C(=O)CN(CCN2CC(=O)N(COC(=O)OCC(C)C)C(=O)C2)CC1=O
activity, negative = cell killing [4, 10]: -7.7%
activity, negative = cell killing [4, 11]: -16.2%
activity, negative = cell killing [4, 15]: -10.8%
activity, negative = cell killing [4, 12]: -11%
Potency [5]: inactive

COC(=O)[C@H]1[C@H]2C[C@H]3c4[nH]c5ccccc5c4CCN3C[C@H]2CC[C@@H]1O
activity, negative = cell killing [4, 10]: -4.34%
activity, negative = cell killing [4, 11]: -13.5%
activity, negative = cell killing [4, 12]: 4.13%
Potency [5]: inactive

CC(C)C[C@H]1C(=O)N2CCC[C@H]2[C@]2(O)O[C@](NC(=O)[C@@H]3C=C4c5cccc6[nH]c(Br)c(c56)C[C@H]4N(C)C3)(C(C)C)C(=O)N12
activity, negative = cell killing [4, 10]: -7.46%
activity, negative = cell killing [4, 12]: 12.4%
Potency ([4]; tumour line A): 2.24 µM (active)
Potency [5]: inactive
